Assay results: PubChem BioAssay (NCI)
Compounds without any hit were thinned out: in the full panel of roughly 83,000, 20% have a hit.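 Assay: single dose, 48 h. Readout: percent growth (0 = no net growth; negative = cell death). Active: <10.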 The source made the active and inactive calls.

Tested on: ACHN renal
Assay: NCI-60 one-dose screen, 48 h (100 = growth as untreated, 0 = no growth, -100 = all killed)
Conditions: 10 µM unless noted
Experimental: Growth inhibition of the ACHN human tumor cell line is measured as a screen for anti-cancer activity. Cells are grown in 96 well plates and exposed to the test compound for 48 hours. Compounds are tested at a single concentration, which is 10^-5 M for most compounds. The reported endpoint is percent growth (GI% or GIPRCNT), where numbers from 0 - 100% represent growth inhibition, and numbers from -100% - 0 represent cell death. For example, a value of 40 represents 60% growth inhibition. A value of 0 means no net growth occurred over the course of the experiment. A value of -40 indicates 40% of cells at the beginning of the experiment died by the end of the experiment. A value of -100 means all cells are dead at the end of the experiment.
NCI-60 Human Tumor Cell Lines Screen was performed using the standard one-dose NCI protocol, which is described in more detail at https://dtp.cancer.gov/discovery_development/nci-60/default.htm.
Compounds with GIPRCNT values below 10 were considered active. Activity score was based on GIPRCNT using the following formula: […]
Score is 0 for GIPRCNT values of 100 or above, 50 for GIPRCNT values of 0, and 100 for GIPRCNT values of -100.

SMILES	growth
O=[N+]([O-])c1ccccc1C(O)Cc1ccc2ccccc2n1 (stereo not given)	85.9% (inactive)
CS(=O)(=O)c1ccc(-c2nc3cc(Cl)ccc3n2CC(=O)NO)cc1	93.7% (inactive)
COc1ccc(OC)c(C(=O)Nc2cccc(-c3cc(=O)c4ccccc4o3)c2)c1	84.7% (inactive)
CCn1nc(C#Cc2c(C)ccc3c(Nc4ccc(Cl)cc4)nccc23)c2c(N)ncnc21	8.02% (active)
O=C1NN(C(=O)c2ccc(O)cc2)C(c2ccccc2)=N/C1=C\c1cn(-c2ccccc2)nc1-c1ccccc1	88.4% (inactive)
COc1ccc(-c2nc3sc4c(c3c(=O)[nH]2)CCCC4)c2ccccc12	-32.5% (active)
CN(C)CCC(O)(Cc1ccccc1)c1ccccc1 (stereo not given)	101% (inactive)
Cn1cc(-c2ccc3ncc(-c4ccc(CC(=O)Nc5cc(C(C)(C)C)nn5C)cc4)cc3c2)cn1	8.71% [30 µM] (active)
CCCCCCNCc1cc(C(C)(C)C)cc(CNCCCCCC)c1O	-84.2% (active)
N[C@@H]1CCC[C@H]1NCCCCN1C(=O)c2cccc3cccc(c23)C1=O	52.9% (inactive)
COc1cc(-c2cc(-c3ccc(Nc4nc(Nc5ccccc5)nc(Nc5ccc(Cl)cc5)n4)cc3)nc(N)n2)cc(OC)c1OC	59.7% (inactive)
Cc1[nH]c(-c2nc3ccccc3[nH]2)c(C)c1C(=O)NNc1ccc(Cl)cc1	102% (inactive)
CN(C)S(=O)(=O)n1cnc([C@@H]2[C@@H]3C(=O)OC[C@@H]3C[C@]23N=CN(Cc2ccccc2)C3=O)c1	102% (inactive)
O=C(NCOC(O)C(Cl)(Cl)Cl)NCOC(O)C(Cl)(Cl)Cl (stereo not given)	92.8% (inactive)
Clc1ccc(-c2nnc(Cn3ccnc3)o2)cc1	98.9% (inactive)
CN1CCN(CCCOc2ccc3nc(Nc4cc(Cl)cc(Cl)c4)ccc3c2)CC1	-98.8% (active)
CCN(CC)CCOc1ccc(/C(=C(\C)c2ccc(F)c(OC)c2)c2ccc(Cl)cc2)cc1	25.8% (inactive)
CN(C)c1ccc(C#Cc2c(F)cccc2Cl)cc1	83.5% (inactive)
O=C1N/C(=N/O)S/C1=C/c1cn(-c2ccccc2)nc1-c1ccccc1	100% (inactive)
O=C(c1ccccc1)c1ccc(Cl)c([N+](=O)[O-])c1	98.2% (inactive)

SMILES	growth
C=CCO[C@H]1CO[C@H]2[C@@H]1OC[C@@H]2Oc1ccc(Nc2ccnc(Nc3ccc(O[C@H]4CO[C@H]5[C@@H]4OC[C@@H]5OCC=C)c(Cl)c3)n2)cc1Cl	14.5% (inactive)
CC(C)n1nc(C#Cc2cccc(NC(=O)c3cccc(C(F)(F)F)c3)c2)c2c(N)ncnc21	-31.9% (active)
O=C(/C=C/C12c3ccccc3C(c3ccccc31)C1C(=O)NC(=O)C12)c1ccc(Cl)cc1 (stereo not given)	-44.8% (active)
COC(=O)CNC(=O)C(=O)c1c(O)c(O)c(C(C)C)c2cc(C)c(-c3c(C)cc4c(C(C)C)c(O)c(O)c(C(=O)C(=O)NCC(=O)OC)c4c3O)c(O)c12	3.33% (active)
NS(=O)(=O)c1cn(-c2ncnc3nc[nH]c23)ccc1=O	99.2% (inactive)
Cc1nc2ccc(C(=O)NCc3cc(C(=O)O)c(C)o3)cc2nc1C	99.4% (inactive)
COc1cc2oc(-c3cccc(C(=O)Nc4ccc(C)cc4)c3)cc(=O)c2c(OC)c1OC	34.2% (inactive)
Nc1nc(I)c2ncn(C3OC(CO)C(O)C3O)c2n1 (stereo not given)	111% (inactive)
O=C(Nc1ccccc1)c1sc(-c2cccc(C(F)(F)F)c2)cc1O	79.5% (inactive)
CC(/C=N/NC(=O)c1cc(-c2ccco2)[nH]n1)=C\c1ccccc1	93.1% (inactive)
CCCCNC(=O)c1cc(NCc2cc(O)ccc2O)ccc1O	89.4% (inactive)
C[C@@H]1CC[C@@H]2[C@@H]1[C@H](OC(=O)/C=C/c1ccccc1)[C@]1(CCCOCCOCCOCCOC(=O)CCCC[C@@H]3SC[C@@H]4NC(=O)N[C@@H]43)C[C@@H](OC(=O)CO)[C@@]2(C)O1	102% (inactive)
Cc1cn(C2CCCCC2)c(=O)[nH]c1=O	103% (inactive)
CCNCCNc1cc(-c2ccc(F)cc2)c(C#N)c2nc3ccccc3n12	9.08% (active)
Cc1ccccc1NC(=O)CN(C)C	99.6% (inactive)
Fc1ccc(Nc2ccc3cc(OCCCN4CCOCC4)ccc3n2)cc1F	67.2% (inactive)
C=C1C(=O)O[C@H]2[C@H]1CC/C(COC(=O)/C=C\C(=O)NCc1ccc(Cn3c(=O)sn(CCCI)c3=O)cc1)=C\CC[C@@]1(C)O[C@@H]21	-100% (active)
COC(=O)c1ccc(CSc2nnc(-c3ccncc3)o2)cc1	100% (inactive)
O=C(NCc1cn(Cc2cccc(Oc3ccccc3)c2)nn1)c1cccnc1NCc1ccc(Cl)cc1	41.9% (inactive)
CCCCCCCCn1cc(C2=C(c3coc4ccc(OC)cc34)C(=O)NC2=O)c2ccccc21	103% (inactive)
